Laboratory results reported in PubChem BioAssay AID1159580 (chemical genetic matrix, 2015).
Where “and” joins values, the source holds several entries; their conditions need not be identical. Identical values can stand only once. Out of some 5,500 compounds screened, about 2,000 (36%) were called active. Not shown: some 18% with an inconclusive outcome. Rule as the data show it: active = normalized growth mostly below about 0.91 (no sharp cut-off); inconclusive = no clear call, values can overlap the other calls; inactive = mostly above about 0.92. This is one part of the list.

Assay: chemical genetic growth profiling, strain panel (AID 1159580);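 also: tested at 20 µM; growth read once vehicle control cultures reached saturation at 30 °C; 1 = growth at the plate median or of vehicle wells; lower values mean less growth of the strain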
Conditions: S. cerevisiae deletion strains, growth OD

Measured: normalized growth

CCCCCCCCCCCCCCCC[N+](C)(C)C
active: locus YAL013W, strain DEP1, hits give low values 0.0576 | locus YAL021C, strain ccr4, hits give low values 0.0584 | locus YAL026C, strain drs2, hits give low values 0.0563 | locus YAL030W, strain snc1, hits give low values 0.0653 | locus YBL061C, strain skt5, hits give low values 0.057 | locus YBR009C, strain hhf1, hits give low values 0.06 | locus YBR021W, strain FUR4, hits give low values 0.123 | locus YBR023C, strain chs3, hits give low values 0.0601 | locus YBR171W, strain sec66, hits give low values 0.0733 | locus YBR229C, strain ROT2, hits give low values 0.0267 | locus YBR231C, strain swc5, hits give low values 0.0573 | locus YBR279W, strain paf1, hits give low values 0.0573 | locus YCL011C, strain gbp2, hits give low values 0.055 | locus YCL016C, strain dcc1, hits give low values 0.0605 | locus YCL029C, strain bik1, hits give low values 0.0609 | locus YCL061C, strain MRC1, hits give low values 0.0602 | locus YCL069W, strain vba3, hits give low values 0.0611 | locus YCR088W, strain abp1, hits give low values 0.0586 | locus YDL005C, strain med2, hits give low values 0.0729 | locus YDL035C, strain GPR1, hits give low values 0.0499 | locus YDL040C, strain nat1, hits give low values 0.0563 | locus YDL074C, strain BRE1, hits give low values 0.0802 | locus YDL101C, strain DUN1, hits give low values 0.0512 | locus YDL134C, strain PPH21, hits give low values 0.0552 | locus YDL185W, strain tfp1, hits give low values 0.0826 | locus YDL192W, strain arf1, hits give low values 0.0605 | locus YDR001C, strain nth1, hits give low values 0.0561 | locus YDR069C, strain doa4, hits give low values 0.0578 | locus YDR101C, strain arx1, hits give low values 0.0591 | locus YDR137W, strain rgp1, hits give low values 0.0808 | locus YDR150W, strain NUM1, hits give low values 0.0572 | locus YDR159W, strain sac3, hits give low values 0.0724 | locus YDR162C, strain NBP2, hits give low values 0.0544 | locus YDR195W, strain ref2 0.0903 | locus YDR297W, strain sur2, hits give low values 0.0606 | locus YDR318W, strain mcm21, hits give low values 0.0624 | locus YDR334W, strain swr1, hits give low values 0.0599 | locus YDR335W, strain msn5, hits give low values 0.0601 | locus YDR388W, hits give low values 0.0556 | locus YDR392W, strain spt3, hits give low values 0.0767 | locus YDR502C, strain sam2, hits give low values 0.0598 | locus YEL003W, strain gim4, hits give low values 0.0527 | locus YEL037C, strain rad23, hits give low values 0.0584 | locus YEL061C, strain CIN8 (second series), hits give low values 0.0593 | locus YEL061C, strain CIN8, hits give low values 0.0474 | locus YER015W, strain faa2, hits give low values 0.0592 | locus YER016W, strain bim1, hits give low values 0.0587 | locus YER110C, hits give low values 0.0715 | locus YER111C, strain swi4, hits give low values 0.0703 | locus YER155C, strain BEM2 (second series), hits give low values 0.0841 | locus YER155C, strain BEM2, hits give low values 0.0716 | locus YER167W, strain BCK2, hits give low values 0.0534 | locus YFR010W, strain ubp6, hits give low values 0.0598 | locus YGL078C, strain dbp3, hits give low values 0.0583 | locus YGL086W, strain mad1, hits give low values 0.055 | locus YGL167C, strain pmr1, hits give low values 0.0703 | locus YGL173C, strain kem1, hits give low values 0.0795 | locus YGL227W, strain vid30, hits give low values 0.0598 | locus YGL240W, strain doc1, hits give low values 0.0655 | locus YGL248W, strain PDE1, hits give low values 0.0448 | locus YGL253W, strain hxk2, hits give low values 0.0528 | locus YGR078C, strain PAC10, hits give low values 0.0545 | locus YGR135W, strain pre9, hits give low values 0.0674 | locus YGR229C, strain SMI1, hits give low values 0.0636 | locus YGR252W, strain gcn5, hits give low values 0.153 | locus YHR013C, strain ard1, hits give low values 0.0817 | locus YHR027C, strain rpn1, hits give low values 0.0592 | locus YHR030C, strain SLT2, hits give low values 0.0556 and 0.0924 | locus YHR079C, strain IRE1 (second series), hits give low values 0.0564 | locus YHR079C, strain IRE1, hits give low values 0.0965 | locus YHR094C, strain hxt1, hits give low values 0.0577 | locus YHR129C, strain ARP1, hits give low values 0.0524 | locus YHR142W, strain chs7, hits give low values 0.062 | locus YHR200W, strain rpn10, hits give low values 0.0595 | locus YIL066C, strain RNR3, hits give low values 0.0478 | locus YIL073C, strain SPO22, hits give low values 0.0966 | locus YIL125W, strain kgd1, hits give low values 0.0641 | locus YIR030C, strain dcg1, hits give low values 0.0583 | locus YJL092W, strain hpr5, hits give low values 0.0559 | locus YJL095W, strain BCK1 (second series), hits give low values 0.0547 | locus YJL095W, strain BCK1, hits give low values 0.049 and 0.0904 | locus YJL115W, strain asf1, hits give low values 0.0708 | locus YJL129C, strain trk1, hits give low values 0.0757 | locus YJL134W, strain LCB3, hits give low values 0.0478 | locus YJL154C, strain vps35, hits give low values 0.0607 | locus YJL164C, strain tpk1, hits give low values 0.0535 | locus YJL166W, strain qcr8, hits give low values 0.0568 | locus YJL168C, strain set2, hits give low values 0.0569 | locus YJL187C, strain SWE1 (second series), hits give low values 0.0409 | locus YJL187C, strain SWE1, hits give low values 0.0593 | locus YJR043C, strain POL32, hits give low values 0.0614 | locus YJR066W, strain TOR1, hits give low values -0.00145
